Test results reported in PubChem BioAssay AID2157 (National Center for Advancing Translational Sciences (NCATS), 2009).
Inconclusive results are not listed. Values without a mark were called inactive. The source made the active and inactive calls. The call rests on the fitted dose curve; in most records, active means well fitted inhibition curve with a large enough effect; inconclusive means small, poorly fitted or top-dose-only effect; inactive means no such curve, though single readings can be large or run the other way.

These molecules were tested against Polyunsaturated fatty acid lipoxygenase ALOX15 (Homo sapiens) (UniProt P16050) (assay: Confirmation qHTS Assay for Inhibitors of 15-hLO (15-human lipoxygenase)). Conditions: purified enzyme, xylenol orange hydroperoxide absorbance; max response: active compounds read low.
Sequence of Polyunsaturated fatty acid lipoxygenase ALOX15 (Homo sapiens) (P16050 whole entry, looked up): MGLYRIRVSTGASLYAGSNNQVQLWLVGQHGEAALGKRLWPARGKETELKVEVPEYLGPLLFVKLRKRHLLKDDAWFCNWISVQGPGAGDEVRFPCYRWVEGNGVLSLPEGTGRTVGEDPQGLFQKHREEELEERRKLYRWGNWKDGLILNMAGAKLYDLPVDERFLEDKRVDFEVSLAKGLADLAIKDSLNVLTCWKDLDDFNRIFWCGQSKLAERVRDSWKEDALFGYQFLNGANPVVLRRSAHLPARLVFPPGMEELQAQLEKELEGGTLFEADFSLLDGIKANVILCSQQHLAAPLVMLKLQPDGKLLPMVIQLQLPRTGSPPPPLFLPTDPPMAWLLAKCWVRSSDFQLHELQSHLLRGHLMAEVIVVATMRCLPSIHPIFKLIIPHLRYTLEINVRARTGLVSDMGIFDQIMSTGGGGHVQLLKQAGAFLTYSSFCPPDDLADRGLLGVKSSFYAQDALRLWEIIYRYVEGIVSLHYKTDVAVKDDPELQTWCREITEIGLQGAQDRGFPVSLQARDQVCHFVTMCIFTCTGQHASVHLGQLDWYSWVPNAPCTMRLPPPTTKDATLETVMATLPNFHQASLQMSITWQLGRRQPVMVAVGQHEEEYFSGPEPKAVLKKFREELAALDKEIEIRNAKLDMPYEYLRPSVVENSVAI
From the text: Assay Provider: Holman, T.R., University of California, Santa Cruz Screening Center PI: Austin, Christopher P. Screening Center: NIH Chemical Genomics Center Human lipoxygenase 15hLO-1 is a member of the closely related lipoxygenase family of enzymes which catalyze the site-specific oxidation of arachidonic acid to various hormone precursor molecules and as such is a candidate for drug development in a variety of disease areas, such as cancer and inflammation. Inhibition of 15hLO-1 activity was screened by utilizing arachidonic acid as a substrate. The extent of hydroperoxide product formation was measured by a secondary chromogenic reaction in which xylenol orange (XO, Sigma-Aldrich, cat. number 39,818-7) reacts with the ferric ions produced from the reaction between the hydroperoxide and ferrous ions. The Fe(III)-XO complex is characterized with red-shifted absorbance at 560 nm. A purified preparation of human 15hLO-1 was supplied by Professor Ted Holman, University of California, Santa Cruz. This assay includes some confirmation and follow-up compounds for related primary screening assay AID 887.
Assay Protocol: Buffer: 25 mM Hepes pH 7.5, 0.01% Triton X-100. Reagents/Controls: Buffer in columns 3 and 4 as negative control (no enzyme). Substrate solution: 50 uM arachidonic acid (Sigma-Aldrich, St. Louis, MO) final concentration dispensed throughout the plate. Enzyme: 40 nM 15hLO-1 final concentration in columns 1, 2, 5-48. Column 1 is neutral (100% activity). Column 2 contained pin-transferred titration of NDGA (nordihidroguaiaretic acid, Sigma-Aldrich, N 5023, top concentration 10 mM in DMSO, then 1:2 dilution in duplicate). (Dilution factor: 23 nL into 4 uL.) Chromogenic detection reagent (divalent iron/xylenol orange, Fe-XO): 200 uM xylenol orange plus 300 uM ferrous ammonium sulfate prepared freshly in 50 mM sulfuric acid. Assay Steps: Three uL of enzyme were dispensed to 1536-well Greiner black clear bottom plates. Compounds and controls (23 nL) were transferred via Kalypsys PinTool. The plates were incubated for 15 min at room temperature, and then 1 uL of substrate solution was added to start the reaction. After room temperature incubation for 6 minutes, 4 uL of Fe-XO solution was added to each well followed by a short spin (1000 rpm, 15 sec) and the plates were then incubated for 30 min. The absorbance at 405 and 573 nm were measured using ViewLux (Perkin-Elmer) High-throughput CCD imager and absorbance protocol settings. The 573-to-405 absorbance ratio was used to compute reaction progress.
Work on `COc1cccc(-c2nc(NC3CCNCC3)c3ccccc3n2)c1` yielded a max response of -13.6%.
`Cc1cc(Nc2nnnn2-c2ccccc2)n(-c2ccc(Cl)cc2)n1` gave a max response of -13%.
In the case of `c1csc(C2Nc3cccc4cccc(c34)N2)c1`, the Potency was 8.91 µM (active).
For `NC(=O)c1cccc2c3c([nH]c12)CCCC3`, the Potency was 10 µM (active).
`Cc1cccc(CNc2ncnc3ccc(-c4ccc5c(c4)OCO5)cc23)c1` was tested, and the max response was -24.2%.
`Cc1cc(/C=N/NC(=O)Cn2c3ccccc3c(=O)c3ccccc32)c(C)n1-c1ccccc1` was tested, and the Potency was 11.2 µM (active).
`O=C1C2C3CCCC3=C3CCCC3C2C(=O)N1c1cccc(Cl)c1` (configuration not stated) was tested, and the Potency was 14.1 µM (active).
With `Cc1ccc(-c2ccc(/C=C3\C(=O)ON=C3c3ccccc3)o2)c([N+](=O)[O-])c1` the Potency was 2.51 µM (active).
`CCOc1ccc(NS(=O)(=O)c2ccc3[nH]cc(C(=O)N(CC)CC)c(=O)c3c2)cc1` was tested, and the max response was -12.4%.
For `CCOC(=O)c1c(NC(=O)CN2CCOCC2)sc2c1CCCC2`, the Potency was 31.6 µM (active).
`COc1ccc(OC)c(NC(=O)NC2(C(F)(F)F)Oc3ccccc3O2)c1` was tested, and the max response was -7.82%.
`CCCC(=O)NC(c1ccco1)c1cc(Cl)c2cccnc2c1O` (configuration not stated) was tested, and the max response was -17.9%.
`O=C(c1ccncc1)N1CCC2(CCCN(Cc3nccs3)C2)CC1` was tested, and the max response was -6.92%.
`O=C(Nc1nnc(-c2ccco2)s1)C1CCCCC1` gave a max response of -11.3%.
In the case of `COC(=O)c1ccc(C(=S)N2CCOCC2)cc1`, the Potency was 15.8 µM (active).
`Cc1noc(C)c1-c1nc(N(C)Cc2ccco2)c2ccccc2n1` was tested, and the max response was -25.4%.
In the case of `COCCSc1ccccc1C(=O)NCc1ccco1`, the max response was -26.5%.
Work on `COC(=O)c1ccc2c(c1)C(=O)N(C1CCCCC1)C2=O` yielded a max response of -13.1%.
`COc1ccc(NC(=O)CSc2nc(O)cc(=O)n2-c2ccccc2OC)cc1` gave a max response of -13.4%.
Work on `COc1ccccc1-n1c(SCC(=O)Nc2ccc(C)cc2)nc(O)cc1=O` yielded a max response of -8.11%.
In the case of `CN(C)CCC(=O)c1ccc(Cl)cc1`, the max response was -16.6%.
`O=C(Cc1cc(=O)[nH][nH]1)N/N=C/C=C/c1ccccc1` gave a max response of -11.2%.
Molecule `CN1CCN(C(c2cccnc2)c2ccc3cccnc3c2O)CC1` (configuration not stated) has a max response of -27.2%.
Work on `O=C(Nc1nnc(-c2ccccc2)o1)c1ccc(Cl)cc1` yielded a max response of -12.7%.
With `O=C(Nc1cccc(F)c1)N1CCCC2(CCN(C(=O)c3ccco3)CC2)C1` the max response was -7.24%.
In the case of `CC(=O)NCCNc1ncncc1-c1ccc(N(C)C)cc1`, the max response was -61.2%.
With `COc1cccc(-c2nccc(NCc3ccccc3OC)n2)c1` the Potency was 11.2 µM (active).
In the case of `COc1ccccc1CNc1ncncc1-c1ccoc1`, the Potency was 11.2 µM (active).
In the case of `Oc1ccc2ccccc2c1CNc1cnc2ccccc2c1`, the Potency was 14.1 µM (active).
With `Cc1ccc(OCC(=O)Nc2ccc(N3CCCC3)cc2)cc1C` the Potency was 15.8 µM (active).
`Clc1ccc(-c2nnc(C3CCCCC3)o2)cc1` was tested, and the max response was -10.3%.
With `CCC(=O)N(Cc1cc(=O)[nH]c2ccccc12)C1CCCCC1` the max response was -6.49%.
`O=C(C1=C(O)C(=O)N(Cc2ccco2)C1c1cccnc1)c1cc2ccccc2o1` (configuration not stated) was tested, and the max response was -10.1%.
`CCCCn1c(Cc2ccccc2)n[nH]c1=S` showed a max response of -14.5%.
`O=C(Nc1nc2n(n1)C(c1ccccc1)CC(c1ccc(Cl)cc1)N2)c1ccco1` (configuration not stated) showed a max response of -20.1%.
Molecule `Cc1c(N/C=C/C(=O)c2cccs2)c(=O)n(-c2ccccc2)n1C` has a max response of -25.2%.
Work on `Clc1ccc(NNc2ccnc3cc(Cl)ccc23)cc1` yielded a max response of -9.48%.
